From PubChem BioAssay
miR-122 sensor: inhibitors of miR-122 in Huh7 cells | Huh7 miR-122 Renilla luciferase sensor, 48 h; neutral wells = 0, positive control = 100 | activation (reporter increase), % at 12.5 µM | 340,000 tested, 0.3% active | AID 602342;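 active = mean replicate activation score at least 90 and every replicate individually at or above 90; inconclusive = only one of the two criteria met; inactive = neither criterion met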;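 note: higher luciferase means less miR-122 activity so hits act as miR-122 inhibitors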
Env fusion inh: blocks HIV Env-driven cell-cell fusion | 360,000 tested, 1.1% active | HeLa-JRFL Env/CEM21 cell fusion, luciferase | inhibition, % at 12.3 µM | AID 651610;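 active = mean replicate inhibition score of at least 50 and every replicate individually at or above 50; inconclusive = only one of the two criteria met; inactive = mean below 50 and not all replicates reaching 50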;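 note: 0% = plate neutral controls and 100% = maraviroc near 300 nM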
EWS-Fli inh: EWS/Fli transcriptional activity inhibition; A673 NR0B1-luciferase reporter, viability-normalised; inhibition, % at 12.6 µM; 350,000 tested, 0.67% active; AID 651661;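 active = mean inhibition of at least 50% after viability correction, with every replicate also passing that limit; inconclusive = mean reaches 50% but only one of two replicates passes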;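 note: firefly luciferase signal divided by Alamar Blue viability fluorescence both relative to DMSO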
C2C12 statin: suppression of simvastatin myotoxicity | AID 602340 | rescue of ATP level, % at 7.49 µM | C2C12 myotubes + simvastatin, ATP luminescence, 48 h; scaled: DMSO 0, geranylgeraniol control 100 | 330,000 tested, 0.78% active;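 active = mean ATP rescue above about 67%, or every replicate alone reaching that limit, limit read from the data, passing the limit was not always enough; inconclusive = no clear call, values can overlap the other calls; inactive = mean under the limit and some replicate under it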;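 note: myotubes were challenged with 10 µM simvastatin during compound exposure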
PAX8 reporter: PAX8 transcriptional activity inhibition | RMG-I TPO-luciferase reporter, SteadyGlo, 24 h | inhibition, % at 12.6 µM | 360,000 tested, 1.2% active | AID 652154;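 active = mean replicate inhibition at least 60% with every replicate also reaching 60%; inconclusive = only one of the two criteria is met; inactive = mean below 60% and not all replicates reaching 60%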;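 note: luciferase light reporting Pax8 driven TPO promoter activity; plate controls were median of neutral control wells for no effect and mitoxantrone controls for full effect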
GSIS activator: GLuc luminescence reporter in INS-1E cells, primary screen for activators of glucose-dependent secretion of insulin. INS-1E GLuc reporter insulin secretion, 2-3 h. activation, % at 16.6 µM. 370,000 tested, 0.61% active. AID 743287;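 active = lowest replicate activation of at least 40%, so every replicate reaches that level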;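 note: 0% = median of neutral control wells and 100% = median of IBMX positive control wells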
Numbers without * were called inactive; ? = inconclusive; . = no result given; ! = not confirmed by another sample; [ ] = remark or other dose. Rows were chosen to be rich in hits. Some 3.1% of all compounds tested hit in one or more screens of this group.

SMILES	miR-122 sensor	Env fusion inh	EWS-Fli inh	C2C12 statin	PAX8 reporter	GSIS activator
CCCn1c(=S)[nH]c2cc(C(=O)N3CCCC(C(=O)OCC)C3)ccc2c1=O (configuration not stated)	33	84*	.	-21	.	.
C[C@@H]1CN([C@H](C)CO)C(=O)c2cc(NS(=O)(=O)c3ccccc3)ccc2O[C@@H](C)CCCCO[C@@H]1CN(C)S(=O)(=O)c1cn(C)cn1	-2[16.7 µM]	8[16.7 µM]	-26	.	14	-7
Oc1ccc(/C=N\Nc2cc(N3CCOCC3)nc(N3CCOCC3)n2)c(O)c1	-10	.	-4	-7	87*	8
COc1ccc(Cn2c(SCc3cc(C)ccc3C)nc3cc(OC)c(OC)cc3c2=N)cc1	-4	11	.	.	.	.
O=C(Nc1ccccc1Cc1ccccc1)c1ccccc1NS(=O)(=O)c1ccc(Cl)s1	17	67*	.	.	71*	-23
CN1C[C@@H]2[C@@H]3C(=O)N(Cc4ccccc4)C(=O)[C@@H]3[C@](Cc3ccccc3)(C1=O)N2C(=O)c1ccc(C(F)(F)F)cc1	0	16	-2	8	-2	-36
O=c1c2ccccc2nnn1CSc1nc2cc(Cl)ccc2c(=O)n1Cc1ccco1	.	2	.	.	.	.
C=C1C(=O)[C@]23C[C@H]1CCC2[C@]1(C)C(=O)CC[C@@](C)(C(=O)O)C1C[C@@H]3O (some centres not stated)	6	4	9	18	65*	93*
CCN(C(=O)c1cnc(N2CCN(c3ncccn3)CC2)c2ccccc12)c1cccc(Cl)c1	-7	.	.	110*	.	.
C[C@@H]1CN([C@@H](C)CO)C(=O)Cc2cc(NS(=O)(=O)c3ccc(F)cc3)ccc2O[C@@H]1CN(C)Cc1ccc(-c2ccccc2)cc1	4[16.7 µM]	-3[16.7 µM]	35	7	-21	4
Cc1occc1-c1nnc(SCC(=O)c2ccc(F)cc2)n1Cc1ccco1	-9	.	.	-2	.	.
CCOc1ccc2nc(SCC#N)c(C#N)cc2c1	-3	-27	.	80*	.	39
CC(C)(C)[S@@](=O)N1Cc2cc(C(=O)N3CCCCC3)nc(-c3cccc(Br)c3)c2[C@H]1CCO	.	.	-2	.	0	2
COc1ccc(N(CC(=O)Nc2cc(C)on2)S(=O)(=O)c2cc(C)ccc2C)cc1	232*	-20	.	26	26	.
C[C@H](CO)N1C[C@H](C)[C@H](CN(C)S(=O)(=O)c2ccc(Cl)cc2)Oc2ccc(NC(=O)Nc3ccc4c(c3)OCO4)cc2C1=O	-5[16.7 µM]	111*[16.7 µM]	5	.	.	-18
CCc1ccc(-c2cc(C)no2)cc1S(=O)(=O)NCCCN1CCN(c2ccccc2)CC1	.	49	9	-1	61*	-13
CCCC(=O)Nc1ccc2c(c1)OC[C@@H](C)N(Cc1cncnc1)C[C@H](C)[C@H](OC)CN(C)C2=O	.	.	-2	5	-6	-3
COc1ccccc1NC(=O)C(Sc1ccccc1)c1ccccc1 (configuration not stated)	.	3	.	.	4	3
COC(=O)C1=C(C)N(Cc2ccccc2)C(=NCCc2ccccn2)N[C@H]1c1cccc(C(F)(F)F)c1	-7	80*	0	-11	18	-6
CCC(=O)N1CCC2(CC1)CN(C(=O)NC1CCCC1)[C@@H](CO)c1c2c2ccc(OC)cc2n1C	.	.	-3	.	.	-12
C=CCN1C(=O)/C(=C/c2ccc(OC(C)=O)c(OCC)c2[N+](=O)[O-])SC1=S	.	32	-123	.	100*	-13
CS(=O)(=O)c1ccc(C(=O)N2CCN(Cc3ccccc3)CC2)cc1	.	6	1	.	12	15
Cc1nn(Cc2c(F)c(F)c(F)c(F)c2F)c(C)c1NC(=O)c1ccc(COc2ccc(Cl)cc2Cl)o1	.	68*	.	.	41	-43
C[C@H](CO)N1C[C@H](C)[C@@H](CN(C)S(=O)(=O)c2ccccc2)Oc2ccc(N(C)C)cc2CC1=O	2[16.7 µM]	-4[16.7 µM]	.	-6	-2	22
O=c1c(Cl)c(Cl)cnn1-c1ccccc1	.	-444	70*	.	108*	-34
C=CCN1C(=O)N(CC=C)c2cccc3cccc1c23	10	9	-12	10	1	-6
